# Hits are enriched below; roughly 19% of the tested compounds scored in any of these assays.
# S-ASM inh – human S-ASM enzyme inhibition | AID 504937 | actives 0.006% (n = 340,000) | Potency, µM (doses to about 57.5 µM), usual class: inhibitors | P17405 | placental ASM, HMU-PC fluorogenic substrate, 60 min
# Target sequence (P17405 47-631 limits assumed): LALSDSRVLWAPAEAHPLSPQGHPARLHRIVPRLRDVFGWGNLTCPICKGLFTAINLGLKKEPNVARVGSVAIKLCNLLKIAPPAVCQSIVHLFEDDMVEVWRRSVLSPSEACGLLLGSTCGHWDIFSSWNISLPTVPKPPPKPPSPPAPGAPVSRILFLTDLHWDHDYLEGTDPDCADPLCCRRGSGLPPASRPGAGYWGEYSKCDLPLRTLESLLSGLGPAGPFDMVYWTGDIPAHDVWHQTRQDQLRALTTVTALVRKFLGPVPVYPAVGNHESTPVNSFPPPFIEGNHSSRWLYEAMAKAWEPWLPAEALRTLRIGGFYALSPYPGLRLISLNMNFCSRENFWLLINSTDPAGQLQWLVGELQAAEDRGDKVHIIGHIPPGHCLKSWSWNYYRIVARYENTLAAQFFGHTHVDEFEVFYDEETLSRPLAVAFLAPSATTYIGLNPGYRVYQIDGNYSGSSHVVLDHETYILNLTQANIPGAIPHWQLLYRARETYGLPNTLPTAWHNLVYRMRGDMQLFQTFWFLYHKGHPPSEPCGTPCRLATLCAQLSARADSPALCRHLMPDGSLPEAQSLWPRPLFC
#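 qHTS format. ASM enzyme prepared from human placenta hydrolyses the fluorogenic substrate HMU-PC0 (9 uM final) over 60 min at 37 °C after a 10 min compound preincubation.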
# TGFb SMAD3 inh – TGF-b pathway inhibition | HepG2 CAGA-GFP TGF-b/SMAD3 reporter, GFP fluorescence, 18 h; TGF-beta stimulated, 500 pg/mL final | Potency, µM (highest dose often 46.1 µM), usual class: inhibitors | actives 1.2% (n = 410,000) | AID 588855; note: nearly all actives have a fitted effect of over 65% in size
#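 Cell-based qHTS in HEPG2 carrying a CAGA-GFP Smad reporter; compounds added before 500 pg/mL final TGF-beta, 18 h incubation at 37 degrees C, GFP fluorescence quantified per cell by imaging cytometry.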
# IL-1B inflam inh – inflammasome signaling inhibition, IL-1 beta readout | THP-1 LPS/ATP IL-1B secretion, AlphaLISA, 16 h; hits give low values | activity change, % at 57.5 µM | actives 4.7% (n = 360,000); in the data active = activity change below about -50%; inconclusive = mostly about -30% to -49%
#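 Secreted IL-1B measured by AlphaLISA bead assay after 16 h compound exposure of THP-1 cells; compounds (final up to 57.5 uM) added 1 h before LPS (250 ng/mL) and ATP (1.25 mM) stimulation; lower signal means less secretion.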
# DT40 TDP1 no CPT – qHTS for Inhibitors of human tyrosyl-DNA phosphodiesterase 1 (TDP1): qHTS in cells in absence of CPT; DT40 Tdp1-/- hTDP1 cells, no CPT, ATP luminescence, 48 h; Potency, µM (doses to about 46.2 µM), most hits filed as inhibitors; actives 15% (n = 420,000); AID 686978, 2013; note: nearly all actives have a fitted effect of over 55% in size
#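 Stably hTDP1-transfected Tdp1-null chicken DT40 cells were treated with library compounds minus camptothecin and grown for at least 48 hr at 37 °C, after which cellular ATP was quantified by luminescence.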
# DT40 TDP1 CPT – DT40-hTDP1 cell growth loss with CPT | chicken DT40 Tdp1-/-;hTDP1 cells + 20 nM CPT, ATP luminescence, 48 h | Potency, µM (titrated, usually from 46.2 µM), usual class: inhibitors | actives 12% (n = 420,000) | AID 686979; note: nearly all actives have a fitted effect of over 55% in size
#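 Chicken DT40 Tdp1-/- cells stably complemented with human TDP1 were seeded at 400 cells/well in medium containing 20 nM camptothecin, exposed to pin-transferred compounds, and grown at 37 °C for at least 48 hr. Viability was read as ATP luminescence.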
# HepG2 viability – HepG2 cytotoxicity, counter-screen for TGF-b inhibitors. HepG2 CAGA-GFP viability, ATP luminescence, 18 h. Potency, µM (doses to about 46.1 µM), most hits filed as cytotoxic. actives 0.76% (n = 410,000)
#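 HepG2 CAGA-GFP cells (1000/well, DMEM with 1% FBS) received compound, then TGF-beta at 500 pg/mL final, and were incubated 18 hours at 37 degrees C. Viability was read by CellTiter-Glo luminescence. Media-only wells were set as complete cell-killing and DMSO as no toxicity.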
# A number is an active result; – = inactive; ? = inconclusive; · = not tested or not shown; ! = a repeat was not active; [ ] = another dose, or the depositor's remark. Unless noted, calls come from the whole dose curve; as a rule, active = well fitted curve in the direction sought with a large enough effect; inconclusive = small, poorly fitted or top-dose-only effect, or another doubt; inactive = no such curve, though single readings can be large; an effect the other way counts as inactive or inconclusive.
SMILES,S-ASM inh,TGFb SMAD3 inh,IL-1B inflam inh,DT40 TDP1 no CPT,DT40 TDP1 CPT,HepG2 viability
CCOC(=O)C1=C(COC(=O)/C=C/c2cccc(OC)c2OC)NC(=O)NC1C (stereo not drawn),–,–,–,–,–,–
CCCc1nnc(NC(=O)CCC(=O)NCc2ccccc2)s1,–,–,–,–,–,–
COc1ccccc1CN1CCC2(CC1)CCN(C(=O)c1c(C)noc1C)CC2,·,·,·,–,–,·
COc1ccc(N2CC(NS(=O)(=O)c3ccc4ccccc4c3)CC2=O)cc1OC (stereo not drawn),–,–,–,?,?,–
Cc1ccc(N(Cc2cccs2)C(=O)COc2ccccc2[N+](=O)[O-])cc1,·,–,·,23.1µM,20.6µM,–
C#CCOc1ccc(/C=C2/C(=O)ON=C2C)cc1Cl,–,–,–,18.4µM,?,–
COc1ccccc1CCC(=O)N1CCOc2c(cc(-c3cnc4ccccc4c3)cc2OC)C1,·,·,·,–,–[9.04 µM],·
O=C(c1ccoc1)N1CCC2(CC1)Oc1ccc(Cl)cc1C(=O)C21CC(c2ccc(Cl)cc2)=NO1 (stereo not drawn),–,–,?,?,21µM,–
CCCCN1CCC2C=CCC(C(=O)O)C2C1=O (stereo not drawn),·,–,·,·,·,–
COCCNC(=O)c1cc(S(=O)(=O)N(C)c2ccccc2OC)ccc1C,–,–,–,?,–,–
CCOC(=O)Cn1nnnc1C(C(C)C)N(Cc1cc2c(C)cc(C)cc2[nH]c1=O)C1CCCC1 (stereo not drawn),–,–,?,20.6µM,23.1µM,–
O=C(CCCn1nnnc1CN1CCOCC1)N1CCC(c2ccccc2Cl)C1 (stereo not drawn),–,–,–,–,–,–
CCC(C)Sc1cc(-c2nc3ccc(Cl)cn3c2NC2CCCCC2)ccc1OC (stereo not drawn),–,?,-74!,15µM,16µM,–
COC(=O)N/N=C(\C)c1ccc(OC(F)F)cc1,–,–,–,–,–,–
O=C1N(Cc2ccccc2Cl)c2ccccc2C1(O)c1c[nH]c2ccccc12 (stereo not drawn),·,?,·,?,16µM,–
CC1CCN(C(=O)CN2CCSc3ccc(S(=O)(=O)N(C)C)cc32)CC1,·,–,·,·,·,–
Cc1ccccc1[C@@H](NC(=O)OC(C)(C)C)C(=O)OC(C)(C)C,–,–,–,–,–,–
CCCc1cc(=O)oc2cc(C)cc(OCC(=O)N3CCC(C(=O)O)CC3)c12,–,–,–,–,–,–
CC1CCCC(C)N1CCCNC(=O)C(=O)Nc1ccc2nc3n(c(=O)c2c1)CCCCC3 (stereo not drawn),–,–,–,–,?,–
Cc1ccc(C(=O)N2CCC(C(=O)NC3CCCCCC3)CC2)cc1,–,–,–,–,–,–
COc1ccc(NC(=O)CCCSc2nc(-c3ccco3)cc(C(F)(F)F)n2)cc1,·,–,·,?,–,–
Cc1cccc(NC(=O)C2CC(=O)N(Cc3ccccc3)C2)n1 (stereo not drawn),–,–,–,–,–,–
S=C1SCN(Cc2cccnc2)CN1Cc1ccccc1,–,?,-107,4.6µM,2.9µM,–
CCOc1ccc(NC(=O)CC2C(=O)NCCN2C(=O)c2ccc(Cl)cc2)cc1 (stereo not drawn),–,–,–,–,–,–
c1ccc(N2OCC3Cn4c(nc5ccccc54)C32)cc1 (stereo not drawn),–,–,–,–,–,–
SMILES,S-ASM inh,TGFb SMAD3 inh,IL-1B inflam inh,DT40 TDP1 no CPT,DT40 TDP1 CPT,HepG2 viability
CCCC(=O)n1nc(-c2ccco2)nc1SCc1ccccc1,–,–,–,?,3.7µM,–
CC(C)Nc1ncnc2ccc(Br)cc12,–,–,–,4.1µM,4.1µM,–
O=C(Nc1nc(-c2ccc3c(c2)OCCO3)cs1)c1ccc(S(=O)(=O)N2CCCCC2)cc1,–,?,-79,?,?,–
OCC1(CCOc2ccccc2)CCN(Cc2ccccc2OC(F)F)CC1,–,–,-79,?,–,–
O=C1/C(=C\c2ccccc2)CN(C(=O)CCN2CCCCC2)C/C1=C/c1ccccc1,–,15.8µM,-67.1,1.46µM,1.3µM,–
COCCCNc1ncnc2sc(C(=O)N3CCCCC3)c(C)c12,·,·,·,?,–[9.04 µM],·
Cc1ccc(Nc2cc(C)nc(NCc3ccccc3)n2)cc1,–,?,-229,2.6µM,2.6µM,–
O=C(Cn1nc(-c2ccccc2)c2ccccc2c1=O)Nc1cccc(O)c1,–,–,-52.2,–,–,–
CCOC(=O)Nc1ccc2c(c1)C(=NNC(N)=S)c1ccccc1-2,–,?,-95.9,3.26µM,6.51µM,8.91µM
O=C1OC(CN(Cc2ccccc2)Cc2ccccc2)CN1N=Cc1ccc([N+](=O)[O-])o1 (stereo not drawn),–,–,–,9.2µM,16µM,–
Cc1cc(C)c(O)c(-c2cc(C(=O)NCc3ccccc3)[nH]n2)c1,–,?,?,?,18.4µM,–
Cc1sc2ncnc(N3CCN(S(=O)(=O)c4ccc(F)cc4)CC3)c2c1C,–,–,-57,12µM,?,–
COc1ccc(/C=N/NC(=O)c2nn(-c3ccc(C)c(C)c3)c(=O)c3ccccc23)cc1,–,–,–,3.3µM,9.2µM,–
Cc1ccc(S(=O)(=O)Oc2ccc(N3C(=O)C4C5CCC(C5)C4C3=O)cc2)cc1 (stereo not drawn),–,–,–,23µM,4.1µM,–
O=C1CC(C(F)(F)C(F)(F)C(F)(F)F)=Nc2ccccc2N1,–,–,–,–,–,–
CCOc1ccccc1NC(=O)c1cc(S(=O)(=O)NCc2ccco2)ccc1F,–,?,–,–,15µM,–
Cc1ccc(-n2nc3c(=O)n(CCCC(=O)NCc4ccc(F)cc4)nc(C)c3c2C)cc1,–,?,–,?,?,–
Cc1cccc(NC(=O)c2sc3nc(-c4ccccc4)cn3c2C)n1,–,–,-58.6,?,?,–
CCOc1ccccc1CNC(=O)CCc1c(C)nn(-c2ccc(N3CCCC3)nn2)c1C,·,?,·,21µM,?,–
Cc1nc(NCc2c(F)cccc2F)sc1-c1ccn(CCN2CCOCC2)n1,·,·,·,–,–,·
COC(=O)CCN1CCN(S(=O)(=O)c2ccccc2Br)CC1,–,–,–,–,–,–
COc1ccc(CNC(=O)C2CCN(C(=O)c3ccc(-c4ccccc4)cc3)CC2)cc1,–,–,–,?,?,–
CCOc1ccc(NC(=O)C2C(c3ccccc3)C2(Cl)Cl)cc1 (stereo not drawn),–,?,–,23µM,?,–
c1ccc(COc2ncnc3c2ncn3CCCNCC(c2ccccc2)c2ccccc2)cc1,·,16µM,-94,16µM,26µM,11µM
C=C1CCN([C@@H](Cc2ccccc2)C(=O)NCc2ccc(Cl)cc2)S(=O)(=O)c2ccccc21,–,–,–,21µM,?,–

# High-throughput results (PubChem)
